# A number with no mark means an inactive call.
# Tests used:
# Experiment in all cases: log2 ratio of Biotin-Ahx-Ub-VS probe labelling (fragment/DMSO); higher = less target engagement (more negative = stronger competition), active = hit call of the paper (q ≤ 0.05, log2 ratio ≤ -1)
# Settings in all cases: compound concentration: 200 uM; treatment time: 3 h
# USP42 = target: T1, USP42 (UniProt Q9H9J4)
# T1 sequence (whole entry): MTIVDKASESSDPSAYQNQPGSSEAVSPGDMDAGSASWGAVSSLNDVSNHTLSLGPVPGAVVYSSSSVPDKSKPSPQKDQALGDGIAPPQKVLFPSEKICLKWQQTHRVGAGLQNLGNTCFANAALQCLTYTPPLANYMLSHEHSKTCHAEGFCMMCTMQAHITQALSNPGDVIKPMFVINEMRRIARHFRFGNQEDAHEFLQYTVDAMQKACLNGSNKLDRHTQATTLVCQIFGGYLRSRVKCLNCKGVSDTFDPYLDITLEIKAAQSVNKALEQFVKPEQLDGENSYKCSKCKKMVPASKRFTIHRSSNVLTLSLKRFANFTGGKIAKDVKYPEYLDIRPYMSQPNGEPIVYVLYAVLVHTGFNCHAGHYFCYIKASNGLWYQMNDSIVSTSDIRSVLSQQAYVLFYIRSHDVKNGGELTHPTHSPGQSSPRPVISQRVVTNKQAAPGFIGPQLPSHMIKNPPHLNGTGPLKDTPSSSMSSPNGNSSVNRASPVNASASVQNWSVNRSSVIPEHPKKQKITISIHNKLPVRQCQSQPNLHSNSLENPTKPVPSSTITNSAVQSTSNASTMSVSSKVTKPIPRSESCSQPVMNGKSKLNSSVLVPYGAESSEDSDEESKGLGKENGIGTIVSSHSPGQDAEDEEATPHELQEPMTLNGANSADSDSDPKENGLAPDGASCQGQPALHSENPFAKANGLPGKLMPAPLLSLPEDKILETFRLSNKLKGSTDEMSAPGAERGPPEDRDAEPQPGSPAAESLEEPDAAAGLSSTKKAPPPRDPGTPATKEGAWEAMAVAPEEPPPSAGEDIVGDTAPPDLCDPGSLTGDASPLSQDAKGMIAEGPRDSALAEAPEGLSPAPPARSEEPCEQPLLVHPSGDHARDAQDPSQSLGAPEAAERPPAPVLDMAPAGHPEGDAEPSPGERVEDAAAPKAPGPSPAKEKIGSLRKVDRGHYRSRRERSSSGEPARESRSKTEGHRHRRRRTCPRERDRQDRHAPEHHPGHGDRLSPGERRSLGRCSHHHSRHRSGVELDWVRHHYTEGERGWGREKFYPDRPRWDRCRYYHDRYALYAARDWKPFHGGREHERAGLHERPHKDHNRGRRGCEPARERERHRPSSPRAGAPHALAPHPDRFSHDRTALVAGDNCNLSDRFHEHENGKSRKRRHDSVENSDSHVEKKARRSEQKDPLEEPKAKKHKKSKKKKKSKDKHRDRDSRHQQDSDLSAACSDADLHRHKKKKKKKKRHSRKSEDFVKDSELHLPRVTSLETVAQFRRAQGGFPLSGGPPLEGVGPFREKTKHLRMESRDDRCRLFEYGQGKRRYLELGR
# How it was run: (§1)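 Fragment (200 µM) or vehicle was incubated for 3 h with triplicate HEK293T lysate samples of 495 µg, which were then treated with Biotin-Ahx-Ub-VS at 0.5 µM final for 1 h. Labelled DUBs were enriched on NeutrAvidin, digested with LysC and trypsin, and analysed by diaPASEF LC-MS/MS. Values are average log2 fragment/vehicle ratios from an unpaired t-test on global-median-normalised Spectronaut label-free quantities, using proteins with ≥2 unique peptides.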
# USP46 = USP46 (UniProt P62068)
# How it was run: as §1
# USP47 = target: T2, USP47 (UniProt Q96K76)
# T2 sequence (whole entry): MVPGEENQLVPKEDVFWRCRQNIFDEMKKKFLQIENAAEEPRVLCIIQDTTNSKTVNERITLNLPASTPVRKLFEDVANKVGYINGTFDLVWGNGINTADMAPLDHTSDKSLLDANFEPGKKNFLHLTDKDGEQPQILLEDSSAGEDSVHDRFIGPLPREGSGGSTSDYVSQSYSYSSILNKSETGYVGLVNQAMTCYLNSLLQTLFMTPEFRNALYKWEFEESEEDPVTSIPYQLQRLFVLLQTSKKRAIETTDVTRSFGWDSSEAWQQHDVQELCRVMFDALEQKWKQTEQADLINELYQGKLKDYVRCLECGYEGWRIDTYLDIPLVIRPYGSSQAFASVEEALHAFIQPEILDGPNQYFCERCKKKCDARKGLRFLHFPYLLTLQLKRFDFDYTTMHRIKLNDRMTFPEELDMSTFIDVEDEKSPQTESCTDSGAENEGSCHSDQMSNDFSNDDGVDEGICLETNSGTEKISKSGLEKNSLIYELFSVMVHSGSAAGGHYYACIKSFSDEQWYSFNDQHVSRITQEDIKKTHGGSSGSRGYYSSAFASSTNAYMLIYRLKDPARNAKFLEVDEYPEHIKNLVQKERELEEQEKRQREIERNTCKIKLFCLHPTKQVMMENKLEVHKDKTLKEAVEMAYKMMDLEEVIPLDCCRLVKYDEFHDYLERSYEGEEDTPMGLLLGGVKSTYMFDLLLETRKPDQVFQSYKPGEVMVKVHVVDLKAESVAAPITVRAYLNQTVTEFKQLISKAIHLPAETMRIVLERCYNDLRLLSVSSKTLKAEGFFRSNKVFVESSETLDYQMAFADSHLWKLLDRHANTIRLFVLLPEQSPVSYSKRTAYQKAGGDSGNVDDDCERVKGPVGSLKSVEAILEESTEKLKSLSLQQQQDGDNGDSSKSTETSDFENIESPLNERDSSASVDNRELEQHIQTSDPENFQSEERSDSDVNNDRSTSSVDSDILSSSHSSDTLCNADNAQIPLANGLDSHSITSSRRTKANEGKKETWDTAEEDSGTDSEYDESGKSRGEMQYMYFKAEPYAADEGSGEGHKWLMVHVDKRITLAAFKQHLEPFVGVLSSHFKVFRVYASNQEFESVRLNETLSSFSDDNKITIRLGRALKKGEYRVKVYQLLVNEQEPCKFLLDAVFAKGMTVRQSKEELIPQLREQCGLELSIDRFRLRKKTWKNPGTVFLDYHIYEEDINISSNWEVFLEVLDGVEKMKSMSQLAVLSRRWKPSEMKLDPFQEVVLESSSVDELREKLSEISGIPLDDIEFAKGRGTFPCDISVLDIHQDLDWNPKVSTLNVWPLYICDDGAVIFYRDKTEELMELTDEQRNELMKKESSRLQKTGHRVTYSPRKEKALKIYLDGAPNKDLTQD
# How it was run: as §1
# USP48 = target: T3, USP48 (UniProt Q86UV5)
# T3 sequence (whole entry): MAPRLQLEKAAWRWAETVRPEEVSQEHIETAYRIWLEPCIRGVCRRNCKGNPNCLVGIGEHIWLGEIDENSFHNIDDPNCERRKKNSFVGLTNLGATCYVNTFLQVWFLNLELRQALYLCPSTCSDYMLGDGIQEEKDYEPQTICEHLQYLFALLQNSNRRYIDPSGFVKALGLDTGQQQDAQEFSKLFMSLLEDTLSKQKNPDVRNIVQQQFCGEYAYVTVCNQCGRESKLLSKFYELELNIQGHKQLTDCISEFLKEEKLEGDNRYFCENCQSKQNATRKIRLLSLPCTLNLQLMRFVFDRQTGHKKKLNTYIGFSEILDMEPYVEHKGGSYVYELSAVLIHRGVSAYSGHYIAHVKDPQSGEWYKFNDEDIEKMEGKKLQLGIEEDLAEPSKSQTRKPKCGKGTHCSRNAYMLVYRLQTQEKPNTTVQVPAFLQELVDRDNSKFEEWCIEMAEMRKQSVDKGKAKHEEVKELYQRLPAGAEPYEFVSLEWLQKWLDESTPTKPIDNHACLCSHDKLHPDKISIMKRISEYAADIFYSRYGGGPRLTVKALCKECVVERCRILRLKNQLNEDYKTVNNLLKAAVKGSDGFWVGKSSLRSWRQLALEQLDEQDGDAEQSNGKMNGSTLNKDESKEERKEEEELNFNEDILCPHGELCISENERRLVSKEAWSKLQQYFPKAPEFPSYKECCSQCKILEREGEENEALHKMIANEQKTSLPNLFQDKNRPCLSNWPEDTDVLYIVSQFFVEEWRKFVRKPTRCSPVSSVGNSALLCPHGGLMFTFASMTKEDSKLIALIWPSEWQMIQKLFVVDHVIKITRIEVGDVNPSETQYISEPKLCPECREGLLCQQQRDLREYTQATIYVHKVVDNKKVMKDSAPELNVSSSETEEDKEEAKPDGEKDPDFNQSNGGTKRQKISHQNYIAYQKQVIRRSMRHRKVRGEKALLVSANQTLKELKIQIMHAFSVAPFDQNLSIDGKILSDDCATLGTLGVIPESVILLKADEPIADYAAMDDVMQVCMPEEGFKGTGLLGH
# How it was run: as §1
# USP5 = target: T4, USP5 (UniProt P45974)
# T4 sequence (whole entry): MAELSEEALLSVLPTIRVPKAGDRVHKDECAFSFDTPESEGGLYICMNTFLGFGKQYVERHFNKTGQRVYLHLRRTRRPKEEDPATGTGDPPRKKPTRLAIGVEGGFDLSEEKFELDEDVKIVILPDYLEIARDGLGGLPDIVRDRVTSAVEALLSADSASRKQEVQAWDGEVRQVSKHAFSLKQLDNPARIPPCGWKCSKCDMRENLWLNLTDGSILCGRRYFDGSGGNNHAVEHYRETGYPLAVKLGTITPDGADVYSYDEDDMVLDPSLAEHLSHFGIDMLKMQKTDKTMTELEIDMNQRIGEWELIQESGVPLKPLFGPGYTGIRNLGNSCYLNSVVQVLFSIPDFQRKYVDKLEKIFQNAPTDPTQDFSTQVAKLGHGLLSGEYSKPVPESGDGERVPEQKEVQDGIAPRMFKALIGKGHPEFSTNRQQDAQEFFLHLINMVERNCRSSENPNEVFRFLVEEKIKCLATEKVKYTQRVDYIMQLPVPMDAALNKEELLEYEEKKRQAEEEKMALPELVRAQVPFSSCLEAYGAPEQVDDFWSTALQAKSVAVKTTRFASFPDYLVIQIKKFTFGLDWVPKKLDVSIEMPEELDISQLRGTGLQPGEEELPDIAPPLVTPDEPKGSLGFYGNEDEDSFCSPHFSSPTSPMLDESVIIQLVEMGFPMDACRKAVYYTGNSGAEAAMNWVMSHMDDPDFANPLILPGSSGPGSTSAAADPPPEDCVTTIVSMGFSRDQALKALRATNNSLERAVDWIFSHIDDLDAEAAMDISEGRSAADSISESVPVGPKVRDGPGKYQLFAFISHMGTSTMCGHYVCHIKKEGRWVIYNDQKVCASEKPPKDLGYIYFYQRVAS
# How it was run: as §1
# USP54 = USP54 (UniProt Q70EL1)
# How it was run: as §1
# USP7 = USP7 (UniProt Q93009)
# How it was run: as §1
# USP8 = target: T5, USP8 (UniProt P40818)
# T5 sequence (whole entry): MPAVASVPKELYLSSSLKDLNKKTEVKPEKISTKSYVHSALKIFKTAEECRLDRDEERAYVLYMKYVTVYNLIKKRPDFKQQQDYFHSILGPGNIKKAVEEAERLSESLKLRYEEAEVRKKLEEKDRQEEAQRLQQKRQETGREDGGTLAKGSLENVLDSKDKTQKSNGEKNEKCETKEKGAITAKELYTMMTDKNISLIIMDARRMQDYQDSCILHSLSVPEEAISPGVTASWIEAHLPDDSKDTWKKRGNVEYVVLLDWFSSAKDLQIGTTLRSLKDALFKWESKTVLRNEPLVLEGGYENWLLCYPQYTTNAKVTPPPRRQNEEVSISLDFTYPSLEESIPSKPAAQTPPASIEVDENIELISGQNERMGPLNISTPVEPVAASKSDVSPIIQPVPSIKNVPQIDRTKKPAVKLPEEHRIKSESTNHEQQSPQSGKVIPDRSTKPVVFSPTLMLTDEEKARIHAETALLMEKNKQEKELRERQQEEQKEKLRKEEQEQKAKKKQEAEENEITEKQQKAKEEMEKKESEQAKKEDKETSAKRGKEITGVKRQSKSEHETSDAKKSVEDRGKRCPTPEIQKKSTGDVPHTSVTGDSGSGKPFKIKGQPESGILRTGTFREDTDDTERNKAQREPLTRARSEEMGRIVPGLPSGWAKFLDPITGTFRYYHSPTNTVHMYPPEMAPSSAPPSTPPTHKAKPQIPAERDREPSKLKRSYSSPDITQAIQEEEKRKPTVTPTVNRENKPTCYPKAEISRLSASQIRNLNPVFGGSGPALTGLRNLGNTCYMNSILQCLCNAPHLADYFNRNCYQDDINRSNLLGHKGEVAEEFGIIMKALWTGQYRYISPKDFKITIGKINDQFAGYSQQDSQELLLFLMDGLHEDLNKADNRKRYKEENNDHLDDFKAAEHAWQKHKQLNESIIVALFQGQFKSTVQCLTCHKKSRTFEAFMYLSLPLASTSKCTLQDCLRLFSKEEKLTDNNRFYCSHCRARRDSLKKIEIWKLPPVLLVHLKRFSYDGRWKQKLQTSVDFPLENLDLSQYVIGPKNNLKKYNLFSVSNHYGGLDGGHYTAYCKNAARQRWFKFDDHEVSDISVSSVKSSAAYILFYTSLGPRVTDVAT
# How it was run: as §1
# USP9X = USP9X (UniProt Q93008)
# How it was run: as §1
# UniProt O00487 = target: UniProt O00487
# How it was run: as §1
# UniProt O00487, sequence (O00487 whole entry): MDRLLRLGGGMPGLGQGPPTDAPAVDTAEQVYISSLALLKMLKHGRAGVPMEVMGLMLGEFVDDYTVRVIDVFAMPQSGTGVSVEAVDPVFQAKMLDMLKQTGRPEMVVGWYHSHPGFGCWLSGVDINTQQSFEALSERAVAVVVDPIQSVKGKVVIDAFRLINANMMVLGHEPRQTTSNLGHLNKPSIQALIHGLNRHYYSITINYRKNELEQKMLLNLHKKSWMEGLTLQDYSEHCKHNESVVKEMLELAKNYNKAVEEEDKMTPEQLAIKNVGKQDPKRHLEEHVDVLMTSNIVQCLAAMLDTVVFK
# USP46, sequence (P62068 whole entry): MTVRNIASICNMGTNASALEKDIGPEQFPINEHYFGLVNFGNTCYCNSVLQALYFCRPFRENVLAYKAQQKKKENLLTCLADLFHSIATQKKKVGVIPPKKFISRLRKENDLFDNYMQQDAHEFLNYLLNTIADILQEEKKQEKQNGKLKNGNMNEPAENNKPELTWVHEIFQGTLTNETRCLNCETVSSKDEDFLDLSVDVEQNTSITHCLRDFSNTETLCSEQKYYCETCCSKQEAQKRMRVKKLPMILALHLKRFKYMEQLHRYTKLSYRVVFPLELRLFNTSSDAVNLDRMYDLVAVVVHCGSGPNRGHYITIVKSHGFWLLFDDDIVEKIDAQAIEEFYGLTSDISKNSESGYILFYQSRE
# USP54, sequence (Q70EL1 whole entry): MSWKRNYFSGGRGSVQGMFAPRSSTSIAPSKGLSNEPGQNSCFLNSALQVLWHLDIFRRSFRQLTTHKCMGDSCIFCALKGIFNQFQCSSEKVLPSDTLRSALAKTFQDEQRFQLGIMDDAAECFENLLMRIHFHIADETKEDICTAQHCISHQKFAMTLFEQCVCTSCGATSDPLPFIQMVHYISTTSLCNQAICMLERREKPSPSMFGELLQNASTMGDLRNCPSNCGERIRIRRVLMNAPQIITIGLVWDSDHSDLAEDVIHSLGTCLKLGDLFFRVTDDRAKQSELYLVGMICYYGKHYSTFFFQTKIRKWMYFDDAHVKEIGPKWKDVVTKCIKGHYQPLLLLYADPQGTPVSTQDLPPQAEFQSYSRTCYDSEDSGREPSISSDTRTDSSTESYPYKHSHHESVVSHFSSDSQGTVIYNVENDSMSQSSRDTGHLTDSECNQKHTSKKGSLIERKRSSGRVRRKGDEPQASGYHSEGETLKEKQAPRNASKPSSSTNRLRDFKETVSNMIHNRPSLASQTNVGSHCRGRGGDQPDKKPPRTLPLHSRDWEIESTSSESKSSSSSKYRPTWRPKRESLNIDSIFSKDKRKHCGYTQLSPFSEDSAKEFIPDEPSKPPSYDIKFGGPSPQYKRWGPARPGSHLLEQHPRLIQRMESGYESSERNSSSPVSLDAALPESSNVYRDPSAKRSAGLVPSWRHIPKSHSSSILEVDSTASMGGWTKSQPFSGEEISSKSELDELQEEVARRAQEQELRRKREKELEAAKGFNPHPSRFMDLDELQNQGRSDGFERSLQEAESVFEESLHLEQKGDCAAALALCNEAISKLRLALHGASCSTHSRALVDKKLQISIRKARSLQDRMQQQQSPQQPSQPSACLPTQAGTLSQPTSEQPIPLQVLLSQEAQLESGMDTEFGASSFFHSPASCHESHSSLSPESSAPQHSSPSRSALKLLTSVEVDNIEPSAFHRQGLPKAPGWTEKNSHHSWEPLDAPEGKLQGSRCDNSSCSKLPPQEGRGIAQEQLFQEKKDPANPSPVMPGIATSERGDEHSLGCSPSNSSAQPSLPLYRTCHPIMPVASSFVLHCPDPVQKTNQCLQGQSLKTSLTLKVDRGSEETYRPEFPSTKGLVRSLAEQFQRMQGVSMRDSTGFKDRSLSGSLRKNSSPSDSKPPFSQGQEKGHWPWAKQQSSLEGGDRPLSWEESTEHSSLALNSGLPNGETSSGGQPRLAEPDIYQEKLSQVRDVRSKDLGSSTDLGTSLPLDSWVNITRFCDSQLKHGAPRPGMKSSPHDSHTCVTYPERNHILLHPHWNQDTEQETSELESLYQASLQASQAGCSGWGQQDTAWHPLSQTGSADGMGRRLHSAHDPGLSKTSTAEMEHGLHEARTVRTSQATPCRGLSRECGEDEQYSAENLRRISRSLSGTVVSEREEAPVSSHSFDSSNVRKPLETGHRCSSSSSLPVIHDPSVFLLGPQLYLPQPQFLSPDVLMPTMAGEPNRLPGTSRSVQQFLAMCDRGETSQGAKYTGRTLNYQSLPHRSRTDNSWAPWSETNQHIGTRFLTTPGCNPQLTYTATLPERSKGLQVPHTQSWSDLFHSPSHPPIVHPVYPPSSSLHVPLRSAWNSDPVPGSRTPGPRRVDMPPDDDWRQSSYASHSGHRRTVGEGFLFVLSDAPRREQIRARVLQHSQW
# USP9X, sequence (Q93008 whole entry): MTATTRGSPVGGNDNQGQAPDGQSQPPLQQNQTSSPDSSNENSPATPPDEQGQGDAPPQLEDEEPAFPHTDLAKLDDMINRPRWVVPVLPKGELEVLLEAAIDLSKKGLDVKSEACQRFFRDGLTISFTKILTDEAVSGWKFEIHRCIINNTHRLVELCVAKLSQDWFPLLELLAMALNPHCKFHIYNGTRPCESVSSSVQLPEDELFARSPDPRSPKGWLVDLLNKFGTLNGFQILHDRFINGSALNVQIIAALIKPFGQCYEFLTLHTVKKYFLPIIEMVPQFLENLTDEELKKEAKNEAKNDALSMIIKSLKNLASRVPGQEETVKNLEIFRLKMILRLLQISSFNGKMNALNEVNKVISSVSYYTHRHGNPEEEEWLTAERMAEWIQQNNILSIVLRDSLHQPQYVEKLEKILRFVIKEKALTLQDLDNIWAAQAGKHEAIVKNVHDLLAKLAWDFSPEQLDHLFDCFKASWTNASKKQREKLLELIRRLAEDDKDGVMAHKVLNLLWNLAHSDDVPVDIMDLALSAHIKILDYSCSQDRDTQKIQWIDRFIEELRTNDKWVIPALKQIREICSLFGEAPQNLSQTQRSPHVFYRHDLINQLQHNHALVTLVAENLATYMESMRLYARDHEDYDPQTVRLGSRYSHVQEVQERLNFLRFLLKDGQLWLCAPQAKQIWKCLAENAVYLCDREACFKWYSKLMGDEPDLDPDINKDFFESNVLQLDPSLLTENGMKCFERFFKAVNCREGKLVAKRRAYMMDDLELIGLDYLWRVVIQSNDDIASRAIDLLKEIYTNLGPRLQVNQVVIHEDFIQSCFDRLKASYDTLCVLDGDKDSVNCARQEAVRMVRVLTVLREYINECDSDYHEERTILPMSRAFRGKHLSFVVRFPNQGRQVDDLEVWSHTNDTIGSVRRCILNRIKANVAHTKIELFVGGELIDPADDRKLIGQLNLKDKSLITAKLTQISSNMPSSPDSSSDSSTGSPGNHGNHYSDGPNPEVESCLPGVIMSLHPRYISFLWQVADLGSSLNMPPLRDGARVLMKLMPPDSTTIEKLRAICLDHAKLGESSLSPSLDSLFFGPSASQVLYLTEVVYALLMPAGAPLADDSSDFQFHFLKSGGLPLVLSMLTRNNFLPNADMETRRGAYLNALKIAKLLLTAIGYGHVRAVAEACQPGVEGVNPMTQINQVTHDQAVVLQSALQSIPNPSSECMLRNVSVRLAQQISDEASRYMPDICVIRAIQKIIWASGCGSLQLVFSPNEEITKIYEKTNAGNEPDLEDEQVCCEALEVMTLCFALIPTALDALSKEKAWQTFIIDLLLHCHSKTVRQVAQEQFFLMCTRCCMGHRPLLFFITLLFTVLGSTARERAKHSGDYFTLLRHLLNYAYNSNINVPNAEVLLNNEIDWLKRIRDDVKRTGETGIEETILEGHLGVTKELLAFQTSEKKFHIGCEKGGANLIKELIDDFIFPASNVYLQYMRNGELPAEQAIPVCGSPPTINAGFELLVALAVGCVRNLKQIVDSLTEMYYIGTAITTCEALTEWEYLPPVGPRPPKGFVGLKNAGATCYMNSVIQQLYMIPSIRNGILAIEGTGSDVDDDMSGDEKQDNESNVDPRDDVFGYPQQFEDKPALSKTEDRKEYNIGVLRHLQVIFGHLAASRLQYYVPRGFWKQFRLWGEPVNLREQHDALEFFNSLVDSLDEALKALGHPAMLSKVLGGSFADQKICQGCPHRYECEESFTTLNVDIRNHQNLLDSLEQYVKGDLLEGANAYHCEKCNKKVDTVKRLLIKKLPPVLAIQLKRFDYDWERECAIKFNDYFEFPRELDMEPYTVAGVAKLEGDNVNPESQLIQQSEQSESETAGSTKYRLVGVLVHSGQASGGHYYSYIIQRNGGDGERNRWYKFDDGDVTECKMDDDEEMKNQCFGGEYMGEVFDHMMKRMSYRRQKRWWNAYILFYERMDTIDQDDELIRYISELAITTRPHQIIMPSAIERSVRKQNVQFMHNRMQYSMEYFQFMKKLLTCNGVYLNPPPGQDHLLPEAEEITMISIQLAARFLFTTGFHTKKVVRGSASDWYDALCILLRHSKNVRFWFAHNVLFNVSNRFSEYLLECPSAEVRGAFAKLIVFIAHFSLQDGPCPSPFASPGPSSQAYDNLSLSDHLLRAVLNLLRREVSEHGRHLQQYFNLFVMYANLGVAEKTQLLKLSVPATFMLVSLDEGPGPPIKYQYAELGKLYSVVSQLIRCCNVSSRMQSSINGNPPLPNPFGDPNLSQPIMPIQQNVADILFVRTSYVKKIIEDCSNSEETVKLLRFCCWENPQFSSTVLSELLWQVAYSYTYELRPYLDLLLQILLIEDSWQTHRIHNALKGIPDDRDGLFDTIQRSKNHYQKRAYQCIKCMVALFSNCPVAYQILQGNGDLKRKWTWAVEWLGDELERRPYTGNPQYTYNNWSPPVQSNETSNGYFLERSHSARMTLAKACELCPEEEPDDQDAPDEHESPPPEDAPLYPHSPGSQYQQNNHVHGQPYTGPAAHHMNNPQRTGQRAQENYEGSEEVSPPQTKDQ
smiles,measurement,setting,value
Cl.O=C(CCl)N1CC(c2ccc(Br)cn2)C1,log2 ratio of Biotin-Ahx-Ub-VS probe labelling,USP42,0.0546
same,log2 ratio of Biotin-Ahx-Ub-VS probe labelling,USP46,-0.129
same,log2 ratio of Biotin-Ahx-Ub-VS probe labelling,USP47,-0.944
same,log2 ratio of Biotin-Ahx-Ub-VS probe labelling,USP48,-0.383
same,log2 ratio of Biotin-Ahx-Ub-VS probe labelling,USP5,0.197
same,log2 ratio of Biotin-Ahx-Ub-VS probe labelling,USP54,0.556
same,log2 ratio of Biotin-Ahx-Ub-VS probe labelling,USP7,-1.29 (active)
same,log2 ratio of Biotin-Ahx-Ub-VS probe labelling,USP8,-0.318
same,log2 ratio of Biotin-Ahx-Ub-VS probe labelling,USP9X,-0.297
same,log2 ratio of Biotin-Ahx-Ub-VS probe labelling,UniProt O00487,-0.285
